# Only some compounds are listed: those with a hit (about 4.5% of all), similar ones and a draw of the others.
# SKKanGAS inh = blocks kanamycin growth of S. pyogenes SKKanGAS strain. BacTiter-Glo, 6 h. inhibition, % at 7.5 µM. hit rate 1.3% among 300,000;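 active means mean replicate score, as percent of positive control median, at least 50; inconclusive means mean below 50 but one replicate at or above 50; inactive means mean and every replicate below 50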;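 further: strain carries kanamycin resistance gene driven by streptokinase promoter and grows in 40 µg/ml kanamycin; loss of luminescence reflects streptokinase promoter inhibition or plain growth inhibition; 0% = median of DMSO wells and 100% = positive control at its reference dose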
# tim10-1 inh = growth inhibitors of tim10-1 mutant yeast | hit rate 2.2% among 330,000 | AID 463190 | S. cerevisiae tim10-1 ts strain growth, BacTiter-Glo, 24 h | inhibition, % at 20 µM;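 active means inhibition of at least 40%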;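 further: mutant grown at 25 °C; 0% = DMSO wells with yeast and 100% = wells holding no yeast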
# PfHsp90 yeast 2 = growth inhibition of yeast expressing Plasmodium Hsp90; S. cerevisiae expressing PfHsp90, BacTiter-Glo ATP, 48 h; yeast lacking PDR1 and PDR3 efflux regulators; inhibition, % at 9.4 µM; hit rate 0.32% among 310,000; AID 504621;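 active means every replicate shows inhibition above about 80%, whatever the replicate mean, limit read from the data; inconclusive means mean inhibition reaches the set limit but some replicate falls short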;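 further: 0% = DMSO neutral controls and 100% = 20 µM radicicol positive controls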
# NALP3 yeast inh = inhibitors of NALP3 inflammasome in yeast | inhibition, % at 10 µM | Yeast reconstituted NLRP3/ASC/caspase-1, beta-gal luminescence, 24 h | hit rate 0.39% among 330,000;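 active means inhibition of 50% or more; inactive means inhibition below 50%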;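 further: plate controls were induced DMSO wells for no effect and uninduced yeast grown without galactose for full effect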
# TIM10 inh = growth inhibitors of TIM10 yeast strain. inhibition, % at 10 µM. hit rate 1.4% among 330,000. S. cerevisiae TIM10 strain growth, BacTiter-Glo luminescence, 24 h;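 active means inhibition of 40% or more at the single tested concentration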;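 further: wild-type TIM10 isogenic control strain grown at permissive 25 °C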
# tim23-1 inh = growth inhibitors of tim23-1 mutant yeast. hit rate 1.3% among 330,000. inhibition, % at 20 µM. S. cerevisiae tim23-1 growth, BacTiter-Glo luminescence, 24 h. AID 463212;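 active means growth inhibition of the mutant yeast at or above 50%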;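 further: temperature-sensitive mutant grown at 25 °C; plate controls were DMSO-treated mutant yeast for no effect and medium wells lacking yeast for full effect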
# tim10-1 conf = confirmation of tim10-1 mutant yeast growth inhibitors. shares compounds with tim10-1 inh. S. cerevisiae tim10-1 ts strain growth, BacTiter-Glo, 24 h. inhibition, % at 20 µM. hit rate 56% among 7,400. AID 463213;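 active means inhibition of yeast growth at or above a set limit in either of two repeat tests at 20 µM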;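 further: tim10-1 mutant grown at permissive 25 °C to find synthetic lethal compounds; 0% = DMSO yeast wells and 100% = medium wells without yeast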
# tim10 confirm = confirmation of TIM10 yeast growth inhibitors; shares compounds with TIM10 inh; S. cerevisiae tim10 strain growth, BacTiter-Glo luminescence, 24 h; inhibition, % at 10 µM; hit rate 63% among 4,600;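 active means inhibition of yeast growth at or above a set limit in either of two replicates at 10 µM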;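 further: this counterscreen used the strain with wild-type TIM10; 0% = yeast with DMSO and 100% = medium wells lacking yeast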
# Starred values were filed as active, the others as inactive; ? = inconclusive; / = not tested or not shown.
SMILES,SKKanGAS inh,tim10-1 inh,PfHsp90 yeast 2,NALP3 yeast inh,TIM10 inh,tim23-1 inh,tim10-1 conf,tim10 confirm
Cc1occc1C(=O)N/N=C/C=C/c1ccccc1[N+](=O)[O-],-12,24,-43,20,21,32,/,/
CCC(C(=O)O/N=C(\N)c1ccc(Cl)cc1)c1ccccc1 (centres undefined),0,75*,-21,-10,63*,11,63*,71*
Cc1c(N2C(=O)/C(=C\C3CC=CCC3)SC2=S)c(=O)n(-c2ccccc2)n1C (centres undefined),-4,46*,/,15,42*,48,39*,33*
O=[N+]([O-])c1cccnc1N1CCC(c2cc(-c3cccc(C(F)(F)F)c3)n[nH]2)CC1,100*,43*,1,19,52*,-4,30*,-17
CN(C)CCCNC(=O)C(=O)Nc1cc2c3c(c1)CCC(=O)N3CCC2,-2,0,-9,5,2,-1,/,/
COC(=O)c1c(N2C(=O)CC(Sc3ccccc3C(=O)O)C2=O)sc2c1CCCC2 (centres undefined),5,46*,-1,1,46*,26,47*,17
CC(Oc1ccccc1F)C(=O)NNC(=O)CC(C)c1ccccc1 (centres undefined),-14,-2,-3,10,1,-9,/,/
Cn1c(SCC(=O)NC2CCCC2)nnc1C(F)(F)F,/,7,-2,3,13,19,/,/
COC(=O)CCc1c(COC(C)=O)[nH]c(C(=O)OCc2ccccc2)c1C,4,-1,7,0,16,22,/,/
Cc1ccc2c(c1)c1n[nH]c(=S)nc1n2CCc1ccccc1,0,46*,-1,9,41*,28,0,38*
Cc1ccc(C)c(-c2nnc(NC(=O)C3=COCCO3)o2)c1,-3,16,-10,14,-8,19,/,/
CCN1C(=O)c2cccc3c(S(=O)(=O)N4CCNCC4)ccc1c23,/,8,10,20,4,12,/,/
FC(F)(F)c1cccc(NC(=S)Nc2ccc(Cl)cc2Cl)c1,?,70*,7,-3,62*,46,47*,51*
N/C(=N\OC(=O)CCC1CCCC1)c1cccnc1,4,38,11,2,9,23,/,/
Cc1ccccc1N1CCN(C(=O)NCc2cccc(Cl)c2)CC1,4,10,-60,33,11,31,/,/
O=C(NC1Cc2ccccc2C1)c1cc(COc2ccc(F)cc2Cl)on1,-4,17,-4,1,1,6,/,/
CN(Cc1ccccc1)C(=O)C1CCN(S(=O)(=O)c2ccc3nc4c(c(C(=O)O)c3c2)CCCC4)CC1,4,-6,-4,-2,5,-1,/,/
CCn1c(C)c(/C=N/Nc2nc3ccccc3s2)c2ccccc21,8,48*,/,3,43*,21,25,27
O=C(Nc1cccc([N+](=O)[O-])c1)NC1CCCCCCC1,/,43*,22,16,44*,44,36*,42*
O=C(N/N=C\c1ccccc1OCc1ccccc1)c1ccco1,-12,43*,-12,29,50*,34,22,31*
O=C(C1CCN(c2nc(-c3ccccc3)nc3c2CCC3)CC1)N1CCCC1,-1,22,8,20,8,19,/,/
Cc1ccc(C(=O)ON=C2CCN(c3ccc([N+](=O)[O-])cc3)CC2)cc1,-6,53*,-2,24,61*,46,49*,63*
Cc1cc(C)c2cc3c(N)c(C(=O)N4CCc5ccccc5C4)sc3nc2c1,13,28,-10,6,24,28,/,/
CCOC(=O)C(=Cc1ccc(-n2ccnc2)cc1)C(=O)OCC,0,73*,-7,49,64*,38,74*,69*
O=C(N/N=C/C(Br)=C/c1ccccc1)c1ccncc1,-7,25,9,20,13,28,/,/
SMILES,SKKanGAS inh,tim10-1 inh,PfHsp90 yeast 2,NALP3 yeast inh,TIM10 inh,tim23-1 inh,tim10-1 conf,tim10 confirm
CCOC(=O)Cc1csc(NC(=S)NC(=O)c2ccccc2)n1,-23,47*,-3,3,51*,26,30,35*
CCC(C)[C@H](NC(=O)[C@@H]1CSC2c3ccccc3C(=O)N21)C(=O)NCc1ccco1 (some centres undefined),4,0,-8,6,13,4,/,/
COc1cccc(NC(=O)C(OC(=O)c2cnc(C)cn2)c2ccccc2)c1 (centres undefined),-1,8,-6,14,14,17,/,/
O=C(Cn1c2ccc(F)cc2c2nc3n(c(=O)c21)CCS3)Nc1ccccc1F,13,51*,/,0,52*,17,44*,42*
COc1ccc(C(=O)Nc2ccccc2C(=O)N/N=C/c2cccc3ccccc23)cc1,26,60*,/,15,56*,47,57*,37*
COc1ccc2c(c1OC)C(=O)OC2Nc1nc(-c2cc3cc(Br)ccc3oc2=O)cs1 (centres undefined),-1,49*,1,43,58*,40,61*,71*
O=C1c2ccccc2C(=O)N1Cc1ccccc1F,5,-20,8,-16,-2,-1,/,/
CN1CCN(c2ccccc2NC(=S)NC(=O)c2cc3ccccc3o2)CC1,9,40*,-9,20,98*,23,3,-3
O=S(=O)(Cc1ccc(Cl)cc1)N1CCN(Cc2ccc3c(c2)OCO3)CC1,8,-4,5,26,-24,-20,/,/
O=C(/C=C/c1ccccc1)OCN1C(=O)c2ccccc2C1=O,-1,22,2,-12,26,19,/,/
COc1ccc(C2CC(=O)C(C=NCCN3CCNCC3)=C(O)C2)cc1OC (centres undefined),0,/,/,/,/,/,/,/
O=C(CSCc1nc2ccccc2[nH]1)Nc1ccc2ccccc2c1,-2,11,3,11,-12,-8,/,/
CCOc1ccc(Oc2ccc(C(F)(F)F)cc2NC(=O)C2=COCCO2)cc1,/,10,-6,15,12,9,/,/
CC1CC(C)CN(CC(O)COCc2ccccc2)C1 (centres undefined),-1,2,13,18,-14,4,/,/
CCOC(=O)c1sc(NC(=O)C2CCC2)cc1C,-6,44*,-7,20,55*,49,42*,36*
COc1cc(C=O)ccc1OCc1ccncc1,-8,15,-10,11,13,0,/,/
CC1(C)CC(/C=C/c2ccccc2)=Nc2ccccc2N1,-8,49*,2,23,67*,46,54*,58*
Cc1ccc(-n2c(-c3cccc(C)c3)n[nH]c2=S)cc1,-2,43*,-4,11,46*,31,15,16
COc1ccc2c(c1)CC/C(=C\c1ccc(OC)c(Cn3cccn3)c1)C2=O,8,23,/,8,6,32,/,/

# Bioassay records: PubChem BioAssay, several laboratories
